This is a sample that favours compounds with a hit; in the whole collection about 7.5% have one here.
FMDV inh: High Throughput Screening for Foot and Mouth Disease Virus Antivirals; FMDV antiviral cell-based qHTS; AID 1159524, 2015; Potency, µM (series often up to 57.9 µM), without a hit: at the highest dose activity change, negative = inhibition, most hits filed as inhibitors; 1.2% of 410,000 active; calls by dose curve; tested in HEK293T cells; also: read-out not given here; potency is read from the fitted curve at half-maximal effect; nearly all actives have a fitted effect of over 45% in size
VACV mCherry inh: qHTS for Stage-Specific Inhibitors of Vaccinia Orthopoxvirus: mCherry Reporter Primary qHTS. Vaccinia virus mCherry reporter infection, fluorescence. Potency, µM (top dose mostly 36.5 µM), inactives show at the top dose activity change, negative = inhibition, usual class: inhibitors. 0.63% of 310,000 active; calls by dose curve; tested in A549 cells; also: potency is read from the fitted curve at half-maximal effect; nearly all actives have a fitted effect of over 35% in size
HCV inh: qHTS Assay for Inhibitors of Hepatitis C Virus (HCV); Potency, µM (doses to about 41.8 µM), for inactives: at the highest dose activity change, negative = inhibition, most hits filed as inhibitors; 3.4% of 340,000 active; Huh7.5.1 HCVcc-Cre infection, luciferase reporter, 44 h; also: potency is read from the fitted curve at half-maximal effect
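A cell-based infection assay in which seeded cells (1,000 per well) receive test compound after 4 h, are inoculated with HCVcc-Cre at approximately 0.5 moi, and are incubated 44 h before luminescence detection.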
Vaccinia Venus: qHTS for Stage-Specific Inhibitors of Vaccinia Orthopoxvirus: Venus Reporter Primary qHTS | Vaccinia virus Venus reporter expression, fluorescence | Potency, µM (top dose mostly 36.5 µM), inactives show at the highest dose activity change, negative = inhibition, actives largely listed as inhibitors | 0.46% of 330,000 active | AID 720580, 2013; calls by dose curve; tested in A549 cells; also: potency is read from the fitted curve at half-maximal effect; nearly all actives have a fitted effect of over 30% in size
Giardia FBPA inh: qHTS Assay for Inhibitors of Fructose-1,6-bisphosphate Aldolase from Giardia Lamblia. AID 2451, 2010. 0.71% of 290,000 active. purified Giardia FBPA. A8B2U2. Potency, µM (top dose mostly 59.6 µM), without a hit: at the highest dose activity, negative = inhibition, actives largely listed as inhibitors; also: potency is read from the fitted curve at half-maximal effect; nearly all actives have a fitted effect of over 55% in size
Target sequence (A8B2U2 whole entry, looked up): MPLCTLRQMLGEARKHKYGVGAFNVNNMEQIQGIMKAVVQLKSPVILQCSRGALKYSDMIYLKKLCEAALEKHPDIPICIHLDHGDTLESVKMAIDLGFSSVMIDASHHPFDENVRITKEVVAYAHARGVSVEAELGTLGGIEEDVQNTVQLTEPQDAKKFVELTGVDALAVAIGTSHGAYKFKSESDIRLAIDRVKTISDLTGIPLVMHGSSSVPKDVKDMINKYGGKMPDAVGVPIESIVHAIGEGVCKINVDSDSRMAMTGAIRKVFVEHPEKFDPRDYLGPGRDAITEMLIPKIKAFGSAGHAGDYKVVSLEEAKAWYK
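40 nM FBPA preincubated 10 min at RT with compound (up to 57.5 uM final), then substrate plus GAPDH/TPI/NAD/arsenate coupling and diaphorase/resazurin added. Fluorescence read after 20 min at RT, 525/598 nm.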
HCMV inh: qHTS Assay for inhibitors of the human cytomegalovirus (HCMV). HFF cells, HCMV-luciferase reporter, 72 h; stronger effect = lower value. activity change, negative = inhibition, % at 57.5 µM. 4.5% of 410,000 active; in the data active = activity change below about -60%; inconclusive = no clear call, values can overlap the other calls; inactive = above about -39%
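Two compound doses tested in HFFs infected with HCMV-luciferase, MOI 1 PFU/cell, 72 h at 37C. Lysate luminescence read with OneGlo; data normalized against buffer-only and 10uM Salinomycin inhibitor controls.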
Active calls of the source: *; i = inactive; u = inconclusive; x = not tested or not shown. Unless noted, calls follow the shape of the dose curve; as a rule, active = well fitted curve in the direction sought with a large enough effect; inconclusive = small, poorly fitted or top-dose-only effect, or another doubt; inactive = no such curve, though single readings can be large; an effect the other way counts as inactive or inconclusive. % is scaled to controls: 0 for no effect and ±100 for the full control effect.

SMILES	FMDV inh	VACV mCherry inh	HCV inh	Vaccinia Venus	Giardia FBPA inh	HCMV inh
O=C(c1ccc2c(c1)OCO2)N1C[C@@H]2[C@H](c3ccccc31)[C@H](CO)N2CC1CCCC1	x	x	x	x	x	-27
CCCOP(=O)(c1ccc(N(C)C)cc1)C(O)c1ccc(Cl)cc1Cl (stereo not given)	-17%	i	9%	-25%	-8%	-9
COC(=O)[C@H]1[C@H](CO)[C@H]2Cn3c(cccc3=O)[C@@H]1N2CC1CCCCC1	x	x	x	x	x	-13
O=C(/C=C/c1ccccc1)NC(NC(=S)Nc1cccc(O)c1)C(Cl)(Cl)Cl (stereo not given)	u	u	u	u	-7%	-21
CN(C)c1ccc(/C=C/c2ccnc3cc(Cl)cc(Cl)c23)cc1	x	-11%	x	95%	x	x
CCCCCc1ccc(OCCC[n+]2ccccc2)c(CCCCC)c1	18µM*	10µM*	10µM*	10µM*	-22%	-99*
Cc1ccc(S(=O)(=O)N(C)C)cc1NC(=O)COC(=O)/C(=C/c1ccc(F)cc1)c1cccs1	u	-21%	11µM*	-29%	-3%	3
O=C(Nc1ccc(CN2CCOCC2)cc1)c1cc(Br)ccc1Cl	-9%	x	-12%	x	-7%	-11
CC(C)C[C@@H](CN=[N+]=[N-])N1CCN(CCc2ccccc2)CCC1=O	x	i	x	-18%	x	x
CC(=O)Nc1ccc(NC(=O)c2ccc(C)c(S(=O)(=O)Nc3cccc(C)c3)c2)cc1	41%	-17%	13µM*	-23%	-7%	-36
CC(C)c1ccc(/C=C/C(=O)Nc2ccc(CN3CCOCC3)cc2)cc1	28µM*	i	2.2µM*	-22%	-5%	u
CC1CCC(C)(NS(=O)(=O)OCC(Cl)(Cl)Cl)CC1 (stereo not given)	8%	i	9%	-23%	3%	-25
COc1cc([C@@H]2c3cc4c(cc3[C@H](O)[C@H]3COC(=O)[C@H]23)OCO4)cc(OC)c1OC	-20%	u	u	u	-8%	x
Cc1ccc(SCC(=O)Nc2ccc(-c3nnc(-c4ccco4)o3)cc2)cc1	16%	x	11µM*	u	-4%	32
CC1Sc2ccc(S(=O)(=O)CCC(=O)N3CCN(c4ccccc4)CC3)cc2NC1=O (stereo not given)	u	u	u	-15%	7%	u
O=C(COC(=O)c1ccc(S(=O)(=O)N2CCCC2)cc1)NCc1ccco1	-15%	-15%	u	-14%	6%	-35
COc1ccc(NC(=O)c2nn(C)c(=O)c3ccccc23)cc1S(=O)(=O)Nc1ccccc1Cl	86%	x	13µM*	x	11%	88
O=C(O)Cc1csc(-c2ccccc2)n1	17%	i	-8%	-9%	0%	-63*
COCCC(=O)N1CCc2ccc(NC(=O)c3ccc(C(F)(F)F)cc3)cc2C1	u	x	10µM*	x	11%	-65*
Cc1csc(N(C(=O)c2cccc(S(=O)(=O)N3CCCC3)c2)c2ccccc2)n1	u	x	-44%	-20%	-7%	-16
CN(C)c1ccc(CNC(=O)C2Cc3c(-c4cccc(C(N)=O)c4)ccnc3O2)cc1 (stereo not given)	6%	-12%	x	-21%	x	22
O=C(/C=C/c1ccccc1)NC(=S)Nc1ccc(CN2CCOCC2)cc1	u	u	-18%	-4%	19%	-76*
COc1ccc(C(C)=NOC(=O)c2c(-c3ccccc3Cl)noc2C)cc1CN1CCOCC1	u	-11%	x	-27%	x	-60*
Cc1c(N2C(=O)/C(=C\C3CC=CCC3)SC2=S)c(=O)n(-c2ccccc2)n1C (stereo not given)	25µM*	-15%	-13%	-2%	-14%	40
CCN(CC)CCCN=C1N[C@@H](c2cccc(C(F)(F)F)c2)C(C(=O)OC)=C(C)N1CC	-4%	16%	10µM*	-9%	x	u
SMILES	FMDV inh	VACV mCherry inh	HCV inh	Vaccinia Venus	Giardia FBPA inh	HCMV inh
NC(=O)c1ccccc1NC(=O)CN1CCN(Cc2ccccc2)CC1	-19%	x	3%	x	0%	16
CCC1(c2cccc(O)c2)CCCCN(C)C1 (stereo not given)	-15%	-11%	-66%	-8%	x	-68*
N#CC(c1cccc(Cl)c1)c1ccc2c(C(F)(F)F)cc(C(F)(F)F)nc2n1 (stereo not given)	5µM*	x	2.8µM*	2.2µM*	-26%	-104*
O=C(COc1ccc(F)cc1)Nc1nc(-c2ccccn2)cs1	-16%	-29%	u	-12%	x	-25
CC1CCCC(C)N1C(=O)COC(=O)c1ccc(F)c(S(=O)(=O)N2CCOCC2)c1 (stereo not given)	-14%	-7%	2%	-6%	x	-19
C=C1CCN(C(CC(C)C)C(=O)NCc2ccc(OC)cc2)S(=O)(=O)c2ccccc21 (stereo not given)	x	x	x	x	-9%	x
COc1cccc(CNc2ccc(C)c(Cl)c2)c1	31%	u	4%	-19%	-1%	23
COC(=O)Cc1c(C)c2ccc(OCC(=O)N3CCC(C)CC3)c(C)c2oc1=O	35µM*	-19%	u	-17%	x	-14
CC1CC(=O)N(CC(=O)Nc2ccc(Br)cc2)c2ccccc2S1(=O)=O (stereo not given)	-22%	x	-4%	x	4%	-64*
COc1ccc(/C=N/NC(=O)c2cccc([N+](=O)[O-])c2)cc1OC	-4%	x	2%	x	-1%	15
CCCCOc1ncnc2c1[nH]c1ccc(F)cc12	x	u	2.8µM*	u	1%	-94*
COc1ccc(-n2cc(-c3ccccc3)c3c(N4CCCC(C)C4)ncnc32)cc1 (stereo not given)	-22%	-7%	x	-4%	x	-16
CCc1ccc(N2C=C(C(=O)OC)C(c3ccc(OC)cc3)C(C#N)=C2N)cc1 (stereo not given)	u	u	x	u	x	-77*
CCC(C)NC(=O)CSc1nc2ccccc2c(=O)n1CCCN1CCCCC1 (stereo not given)	-15%	x	9%	x	-6%	2
COc1ccc(N2CCN(CCCn3c(=S)[nH]c4ccccc4c3=O)CC2)cc1	1%	x	u	x	12%	-72*
NS(=O)(=O)c1ccc(CNC(=O)CNC(=O)c2ccc(Br)o2)cc1	-2%	-14%	-2%	-6%	-3%	-9
CC(C)N1C(=O)CCN(C=O)c2ccccc21	-7%	x	-5%	x	7%	-18
C=CCn1c(C)cc(C(=O)Cn2ncc(Cl)c(Cl)c2=O)c1C	u	u	13µM*	u	-1%	-98*
COCCCNC(=O)Cn1nc(N2CCN(c3ccccc3)CC2)ccc1=O	-10%	-1%	x	-5%	x	-13
COc1ccc(Nc2c3c(nc4ccc(NC(=O)c5cc(Cl)ccc5OC)cc24)CCCC3)cc1OC	32µM*	u	x	u	x	-108*
Cc1cc(NC(=O)NC(=O)c2cccc(OC(F)(F)C(F)F)c2)n[nH]1	38%	-6%	-8%	-6%	9%	24
FC(F)(F)c1ccccc1NC(=S)Nc1cccc(Cl)c1	-12%	11%	24%	9%	-3%	-76*

Source: PubChem (National Center for Advancing Translational Sciences (NCATS))
